According to PubChem BioAssay AID878 (University of Pittsburgh Molecular Library Screening Center, 2007):
Screen size: about 200,000 compounds; about 65 (0.03%) were called active.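 How the source made its calls: active means activation of at least 50% relative to the plate's high and low controls in the primary single-dose screen; inactive means activation below 50%.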 The list comes from a sample in which actives are over-represented; it also holds similar structures and randomly drawn compounds.

Experiment: compounds producing H2O2 with reducing agent – biochemical, NIH compound library profiling, artefact control for MLSCN library redox annotation, primary screen (AID 878);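 further: compound incubated with DTT at 0.8 mM final as the reducing agent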
Settings: DTT-dependent redox cycling H2O2, phenol red/HRP absorbance; at 10 µM; active compounds read high; 100% = 100 µM peroxide control, 0% = buffer

activation, inactive:
CN(c1ccc2nc3ccccc3c(=O)n2n1)C1CCCCC1 -0.26%, CCOC(=O)Nc1ccc(S(=O)(=O)N(C)C(C)C)cc1 0.17%, CCCCNC(=O)CCn1c(=O)c2ccccc2n(Cc2cc(C)ccc2C)c1=O 0.21%, CNc1ccc(SC#N)cc1 -1.28%, COc1cc(CN2CCN(Cc3ccc(C)cc3)CC2)c([N+](=O)[O-])cc1OC -0.34%, CC(C)NC(=O)c1ccccc1S(=O)c1ccccc1C#N (centres undefined) 0.13%, CCc1ccc(CN(C)C(=O)CCc2nnc(-c3ccc(-c4ccccc4)cc3)o2)nc1 -1.14%, O=C(NNC(=O)C1CCN(c2ncccn2)CC1)c1ccccc1 3.9%, Cc1c(NC(=S)NCc2ccc(F)cc2)cccc1[N+](=O)[O-] 0.02%, Cc1ccc(C)c(NC(=S)NNC(=S)Nc2ccc(C(C)C)cc2)c1 -1.35%, COc1ccc(N2CCN(C(=O)COc3ccc4c(C)cc(=O)oc4c3)CC2)cc1 -0.38%, O=C(Nc1ccccc1)c1cc2ccccc2[nH]1 -0.39%, Cc1ccc(OCC(=O)Nc2cccc3c2CCCC3)cc1C 1.68%, Cc1ccc(-n2c(C)cc(/C=N\NC(=O)CC(=O)NC(C)C)c2C)cc1 0.08%, CCc1cccc(C)c1NC(=O)COC(=O)Cc1ccsc1 -0.34%, Cc1ccc(CC(=O)Nc2ccc(OC(F)F)c(Cl)c2)cc1C 0.61%, Oc1ccc(/C=N/Nc2ccc(C(F)(F)F)cn2)cc1O -2.05%, CCCCN=C1C([N+](=O)[O-])=CC=C2C1=NC1(CCCCC1)N2O 0.33%, Cc1ccc(-n2c(SCC(=O)N/N=C/C=C/c3ccccc3[N+](=O)[O-])nc3ccccc3c2=O)cc1 0.36%, CCOC(=O)Cc1ncccc1C(=O)Nc1ccc(OC)cc1 -0.93%, O=C(NCCCn1ccnc1)C(=O)c1cn(CC(=O)N2CCCCCC2)c2ccccc12 -0.37%, CCOC(=O)C1(O)CC(C)=NN1C(=O)c1cccc(Br)c1 (centres undefined) -0.77%, CC(Nc1ccccc1)c1cccnc1 (centres undefined) -1.74%, O=C(Cc1ccccc1)NNC(=O)C1CCN(c2ncccn2)CC1 -0.49%, Oc1cccc2ccc(/C=C/c3ccc(Br)s3)nc12 -0.18%, CC(=O)N1Cc2ccccc2CC1C(=O)O (centres undefined) 0.61%, O=C(c1cccs1)n1nc(NCc2ccccc2)nc1NCc1ccccc1 -0.21%, Cc1ccc(C(=O)NC(C)c2ccccc2)cc1Br (centres undefined) -0.27%, C=CCn1nc(-c2ccccc2)c2c(C)onc2c1=O -0.48%, CCCCC(O)(CCCC)C(=O)NN(C(=O)CCl)c1ccccc1 0.06%, CNC(=O)C(=O)N/N=C/c1ccccn1 0.83%, COc1ccc(NC(=O)c2cc3nc(-c4ccccc4)cc(C)n3n2)cc1OC -0.08%, Cc1cc(C)cc(NC(=O)N2CCCCCCC2)c1 -0.28%, O=C(CNC(=O)c1cc(=O)[nH]c2ccccc12)Nc1ccc(F)c(F)c1 0.25%, Cc1cccc(OC(=O)c2sc3ncn(C)c(=O)c3c2C)c1 0.69%, Cc1ccc(NC(=O)c2oc(=O)c3ccccc3c2-c2ccccc2)c(C)c1 -0.2%, CN(/C(=N/S(=O)(=O)c1cccs1)c1ccccc1)c1ccc(O)cc1 -0.71%, CCn1ccnc1CN1CCCC(C(=O)c2ccc3c4c(cccc24)CC3)C1 (centres undefined) -1.32%, O=C(C1CC1)N1N=C2CCCCC2C1(O)C(F)(F)F (centres undefined) -0.33%, O=C(NC(=S)Nc1ccc(NC(=O)c2cccs2)cc1)c1ccc([N+](=O)[O-])cc1 0.63%, CCCCN1C(=O)/C(=C/C=C2/C=Cc3ccccc3N2CC)SC1=S 1.26%, COc1ccc([N+](=O)[O-])cc1NC(=O)c1ccc(N(Cc2ccccc2C)S(C)(=O)=O)cc1 2.05%, C=CCn1c2ccccc2c2nnc(SCc3[nH]c(=O)[nH]c3C(=O)CCCCC(=O)OCC)nc21 0.68%, O=C(C1=C[C@H](C2CC2)C[C@H](OCc2ccc(CO)cc2)O1)N1CCN(Cc2ccccc2)CC1 0.58%, COc1ccc(CCNC(=O)/C(C#N)=C2\N=C(NC(=O)c3cccs3)c3ccccc32)cc1 0.35%, O=C(/C=C/Sc1ncn[nH]1)c1ccc(Cl)cc1 1.23%, Cc1nc(NC(=O)C2CCCCC2)sc1C 1.88%, CCC(O)C1CCN(Cc2cn(-c3ccc(OC)cc3)nc2-c2cccc(F)c2)CC1 (centres undefined) -1.12%, Cc1cc(C)cc(N(CC(=O)N2CC=C(c3ccccc3)CC2)S(=O)(=O)c2c(C)noc2C)c1 -1.64%, CCC(NC(=O)c1ccccc1NC(=O)c1ccccc1)C(=O)NNC(=O)CSc1nc2ccccc2o1 (centres undefined) -0.15%, Cc1ccccc1NC(=O)c1ccc(COc2ccc3c(C)cc(=O)oc3c2)cc1 0.57%, O=C(NC1CCCCCC1)c1cccnc1Sc1ccc(Cl)cc1 -0.04%, CCOc1cc(NC(=S)NCCCOC)c(OCC)cc1NC(=O)c1ccco1 -0.65%, CCOC(=O)C1(Cc2ccccc2C(F)(F)F)CCN(C(=O)c2cc(C)n(C)n2)CC1 -0.12%, COC(=O)NNC1=CC(=O)CC(C)(C)C1 0.51%, CCN(CC(=O)NCc1cccs1)S(=O)(=O)c1ccc(NC(C)=O)cc1 -2.2%, Cc1cc(NC(=O)CSCc2ccccc2C)no1 -0.39%, COc1ccc(C2=NN(c3ccccc3)C(c3cccs3)C2)cc1 (centres undefined) 0.96%, CN(C)/C=C(/C(=O)c1ccc(F)cc1)S(=O)(=O)c1ccc(F)cc1 -0.68%
